Screening data as filed in PubChem.
An excerpt weighted towards active compounds, which were near 14% of everything screened.
CRE-bla Fsk – modulators of forskolin-stimulated CRE signaling in CHO cells; CHO CRE-bla reporter (cAMP response element driving beta-lactamase), forskolin EC10, beta-lactamase ratio; Potency, µM (doses to about 38.2 µM), without a hit: at the highest dose activity change, negative = inhibition, actives largely listed as activators; hit rate 2.5% among 71,000; AID 662; active means well fitted activation curve with a large enough effect in the signal ratio, with a control signal flat, not every such curve was filed as active; inconclusive means small, poorly fitted or top-dose-only effect, or effect the other way, or a change in a side signal; the % refers to the signal ratio; further: potency means the concentration at half of the fitted maximal effect; % of control where 0% means no effect
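CRE-bla CHO reporter cells treated with compound titration plus EC10 NKH 477 (water-soluble forskolin), incubated 3 h at 37 °C; CCF4 loading 2 h at room temperature, 460/530 nm emission ratio read, AC50 values derived for positive or negative modulators.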
HSD17B inh – HSD17B dehydrogenase inhibition | Q99714 | recombinant HSD17B10, NADH fluorescence kinetic | Potency, µM (titrated, usually from 57.1 µM), without a hit: top-dose activity change, negative = inhibition, hits mostly inhibitors | hit rate 7.6% among 75,000 | AID 893;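 further: the protocol describes HADH2 (HSD17B10) and not the HSD17B4 of the title; potency means the concentration at half of the fitted maximal effect; on the % scale 0 is the no-effect control and ±100 the full control effect; nearly all actives have a fitted effect of over 70% in size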
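Activity followed as NADH fluorescence increase (ex 360, em 450 nm) every 30 seconds for 4 min, using final 90 uM beta-hydroxybutyryl CoA and 1 mM NAD+. Recombinant His-tagged enzyme, 20 nM, pH 9.0 Tris buffer, 15 min compound preincubation.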
4-MU autofl – compound fluoresces in the 4-MU spectral region. compound autofluorescence, 340/450 nm, 4-MU equivalents; hits give high values. max dye-equivalent concentration, M. hit rate 11% among 59,000. AID 589; in the data active means max dye-equivalent concentration above about 10 nM; inconclusive means mostly about 1.1 nM to 9.6 nM
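Intrinsic fluorescence at 340/450 nm (ex/em) was read after 15 min at room temperature in pH 8.0, 100 mM Tris. Each compound concentration expressed as 4-MU-equivalent concentration from a six-point 4-MU standard series on each plate.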
HADH2 inh – blocks human hydroxyacyl-CoA dehydrogenase type II; AID 886; hit rate 3.4% among 73,000; Q99714; recombinant HADH2, NADH fluorescence, beta-hydroxybutyryl-CoA; Potency, µM (titrated, usually from 57.1 µM), for the others: at the top dose activity change, negative = inhibition, hits mostly inhibitors; further: potency means the concentration at half of the fitted maximal effect; on the % scale 0 is the no-effect control and ±100 the full control effect; nearly all actives have a fitted effect of over 60% in size
Target sequence (Q99714 whole entry, looked up, one chain of several): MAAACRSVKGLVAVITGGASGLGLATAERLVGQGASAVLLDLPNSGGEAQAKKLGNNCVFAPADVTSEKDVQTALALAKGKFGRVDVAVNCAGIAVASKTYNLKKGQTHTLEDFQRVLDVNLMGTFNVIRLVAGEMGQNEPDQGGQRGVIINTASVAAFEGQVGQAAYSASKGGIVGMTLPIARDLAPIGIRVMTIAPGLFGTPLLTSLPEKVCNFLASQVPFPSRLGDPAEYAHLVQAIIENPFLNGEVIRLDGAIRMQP
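Read-out: 360 nm excitation, 450 nm emission, kinetic over 4 min. Conditions: His-tagged human HADH2 20 nM, pH 9.0 Tris with Tween-20, 1 mM NAD+, 90 uM beta-hydroxybutyryl-CoA.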
A350 fluor – compound fluoresces in the Alexa 350 spectral region; Compound autofluorescence, 340/450 nm, Alexa 350 dye-equivalents; hits give high values; max dye-equivalent concentration, M; hit rate 11% among 59,000; AID 590; in the data active means max dye-equivalent concentration above about 10 nM; inconclusive means mostly about 1.1 nM to 9.6 nM
AID923 – qHTS Assay for Allosteric/Competitive Inhibitors of Caspase-1: Spectroscopic Profiling in AFC Spectral Region; compound fluorescence, AFC spectral region (405/520 nm); Potency, µM (series often up to 57.5 µM), without a hit: at the highest dose fluorescence increase, actives largely listed as activators; hit rate 1.1% among 75,000; AID 923, 2007; further: potency means the concentration at half of the fitted maximal effect; 0% is about no effect
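Baseline compound fluorescence (AFC region, 405 nm ex/520 nm em) taken from the intercept of kinetic reads with 50 nM caspase-1 and 5 uM Ac-WEHD-AFC; normalized to an on-plate AFC standard curve; compounds titrated up to 57 uM.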
Numbers without * were called inactive; i = inactive; u = inconclusive; x = no result shown; [ ] = remark or other dose. Unless noted, the call rests on the fitted dose curve; in most records, active means well fitted curve in the direction sought with a large enough effect; inconclusive means small, poorly fitted or top-dose-only effect, or another doubt; inactive means no such curve, though single readings can be large; an effect the other way counts as inactive or inconclusive.

SMILES	CRE-bla Fsk	HSD17B inh	4-MU autofl	HADH2 inh	A350 fluor	AID923
CC(=O)N1CCN(c2ccc(NC(=O)c3ccc4c(c3)OCO4)cc2)CC1	3.0%	7.3%	i	2.6%	i	-1.3%
COc1ncc2nc(C)c(=O)n(C[C@H]3CCCO3)c2n1	u	-17.0%	i	2.1%	i	0.5%
Cc1cc(C)n(C(=O)CCCC(=O)n2nc(C)cc2C)n1	u	-6.2%	i	-4.6%	i	-1.8%
COc1cccc(C2c3c(oc4ccccc4c3=O)C(=O)N2CCCN(C)C)c1OC (centres undefined)	-11.5%	-1.6%	1.59e-08M*	16.7%	1.64e-08M*	2.5%
COc1ccc(NC(=O)N2CC3(CCN(C(=O)c4cccc(F)c4)CC3)C2)cc1	2.7%	12.6%	i	-6.7%	i	-2.1%
COc1cccc2sc(Nc3nnc(-c4cccs4)o3)nc12	u	u	3.52e-08M*	-7.0%	5.16e-08M*	4.7%
Cn1cccc1-c1nc2ccccc2n1Cc1ccccc1	2.0%	25.1µM*	i	5.8%	i	0.1%
CCn1c(SCc2nc3ccccc3[nH]2)nnc1-c1cnccn1	u	7.0%	u	-6.3%	u	2.7%
Cc1ccc(Cc2c(C)nc3c(C(=O)O)cnn3c2C)cc1	9.7%	u	u	-10.5%	u	0.3%
Cn1cccc1C(=O)N1CCC[C@@]2(CCN(c3ccncc3)C2)C1	-1.9%	4.9%	i	-6.4%	i	-0.1%
COc1ccc(C)cc1-n1c(-c2ccncc2)n[nH]c1=S	-3.0%	-8.6%	i	-8.2%	i	1.1%
CN(C)C(=O)c1ccc(-c2nccc(NCc3ccccc3)n2)cc1	7.0%	-3.1%	i	2.9%	i	3.1%
O=C1OC(Nc2ccc3c(c2)OCO3)c2ccccc21 (centres undefined)	u	-10.4%	i	25.1µM*	i	0.4%
O=C(CC1CCCC1)NCCc1cn2ccccc2n1	-0.7%	31.6µM*	x	-19.7%	x	-2.4%
O=C(O)c1cc(S(=O)(=O)Nc2ccc(O)cc2)ccc1Cl	x	0.4%	x	-15.7%	x	0.0%
CC1CC(C)CN(c2oc(-c3ccccc3Cl)nc2C#N)C1 (centres undefined)	u	25.1µM*	5.71e-08M*	1.58µM*	5.4e-08M*	0.6%
COc1ccc(C(=O)N2CCC3(CCCN(C)C3)CC2)cc1	-2.1%	0.8%	i	-2.2%	i	2.4%
CCOc1cc2[nH]c(=O)n(CCCCC(=O)NC3CCCCC3)c(=O)c2cc1OCC	-13.8%	31.6µM*	i	3.8%	i	1.9%
CCOC(=O)c1[nH]c2ccc(OCC)cc2c1NC(=O)CN1CCC2(CC1)OCCO2	u	31.6µM*	1.09e-07M*	u	1.44e-07M*	-1.9%
COc1ccc(-c2nnc3ccc(SCC(=O)NCc4ccco4)nn23)cc1OC	u	4.4%	i	-3.4%	i	0.5%
O=C(Oc1ccccc1)N1CCC[C@@]2(CCN(c3ccccc3)C2)C1	-4.2%	-9.7%	i	-6.7%	i	2.6%
Cc1cnc(CNc2nc(-c3ccoc3)nc3ccccc23)cn1	10µM*	-3.5%	i	8.7%	i	3.7%
COc1ccccc1-c1nc(C#N)c(N2CCN(c3ccccc3)CC2)o1	u	u	5.18e-08M*	u	2.73e-08M*	3.7%
Cc1ccc(Cn2nnc3c(=O)n(Cc4cccc(C)c4)cnc32)cc1	u	-6.0%	i	4.9%	i	2.2%
COc1ccc2c(c1)c1ncn(Cc3ccco3)c(=O)c1n2C	1µM*	25.1µM*	1.28e-06M*	31.6µM*	1.06e-06M*	-0.2%
SMILES	CRE-bla Fsk	HSD17B inh	4-MU autofl	HADH2 inh	A350 fluor	AID923
COC(=O)[C@@]1(Cc2ccc(OC)cc2)[C@H]2c3cc(C(=O)N(C)C)n(Cc4ccc(Cl)c(C(F)(F)F)c4)c3C[C@H]2CN1C(=O)c1ccccc1	u	7.9%	x	8.3%	x	2.0%
CN(C)S(=O)(=O)Nc1ccccc1C(N)=O	-1.9%	31.6µM*	2.38e-08M*	u	2.17e-08M*	-0.2%
O=C(NCCO)c1cccc(S(=O)(=O)N2CCCCC2)c1	5.8%	-13.5%	1.28e-08M*	u	1.61e-08M*	-2.9%
CC(C)NC(=O)c1cc2c(-c3ccc(Cl)cc3)nn(C)c2s1	12.2%	7.94µM*	x	8.2%	x	-0.9%
CC1CCN(S(=O)(=O)N2CCC(C(=O)NCc3cccs3)CC2)CC1	-7.8%	0.8%	1.42e-08M*	20.4%	1.67e-08M*	0.1%
COc1cccc(OC)c1OCCNCCO	x	-2.7%	x	6.6%	x	-0.6%
CC(C)[C@@H](CC(=O)N[C@@H]1CCNC[C@H]1C(=O)N[C@H](CC(=O)N[C@@H](CCC(=O)O)CC(=O)O)Cc1ccccc1)NC(=O)C[C@H](CO)NC(=O)[C@@H]1CCCC[C@H]1N	-7.7%	x	x	u	x	x
C=Cc1ccc(C=C)cc1	-9.9%	0.0%	x	-8.9%	x	-0.1%
c1ccc2c(c1)-c1nc3ccccc3cc1[C@H]2N1CCOCC1	4.4%[7.6 µM]	7.8%[11.4 µM]	i	8.6%[11.4 µM]	i	1.1%[11.5 µM]
O=P1(c2ccccc2)C=Cn2c1cc1c2CCCC1 (centres undefined)	1.2%	-18.9%	1.69e-08M*	1.5%	2.14e-08M*	6.3%
Cc1cc(C(F)(F)F)nc(NCc2ccc(F)cc2)n1	u	u	i	0.0%	i	-2.2%
COC(=O)c1ccccc1NC(=O)c1cnn2c(C(F)F)cc(C3CC3)nc12	3.16µM*	u	2.43e-08M*	6.31µM*	1.59e-08M*	3.5%
CC(C)Cc1nc2oc3c(NCc4cccnc4)ncnc3c2c2c1CCC2	2µM*	15.8µM*	i	-5.4%	u	-2.0%
CCOc1ccc(-c2nc(CSCC(=O)NCc3ccco3)c(C)o2)cc1	-35.4%	31.6µM*	i	-12.8%	i	-2.0%
N=c1c2c(-c3ccccc3)c(-c3ccccc3)oc2ncn1CCN1CCOCC1	u	u	u	8.8%	u	1.7%
COc1ccccc1-c1ccc(C(=O)O)o1	-11.0%	31.6µM*	i	25.1µM*	u	-1.0%
CC(C)(CO)NC(=O)CCCOc1ccc(Cl)cc1Cl	4.9%	7.0%	x	1.8%	x	1.8%
COc1ccccc1NC(=O)CSc1ncnc2c1oc1ccccc12	1µM*	12.1%	i	4.9%	i	1.4%
CCOC(=O)N1CCC(NC(=O)c2cc3c(-c4ccc(Cl)cc4)nn(C)c3s2)CC1	-3.4%	25.1µM*	x	-1.0%	x	0.4%
C[N+]1(NCC[N@@+]2(C)CCc3ccccc3C2)CCCCC1	5.2%[7.6 µM]	5.1%[11.4 µM]	i	-8.5%[11.4 µM]	i	-1.2%[11.5 µM]
COc1cccc(-n2nnc3c(=O)n(Cc4cccc(C)c4)cnc32)c1	10µM*	-4.4%	x	-4.1%	x	-3.4%
CN1[C@@H](c2ccccc2)CC(=NO)C[C@H]1c1ccccc1	16.2%[7.6 µM]	10.5%[11.4 µM]	i	-17.4%[11.4 µM]	i	0.0%[11.5 µM]
CCCn1c(C)nc2c(NCCCN(CC)CC)nc(C)nc21	8.6%	5.9%	x	-6.5%	x	-0.7%
